Results published in PubChem BioAssay AID1159580 (chemical genetic matrix, 2015).
The whole screen tested about 5,500 compounds, of which about 2,000 (36%) were called active. Roughly 18% stayed inconclusive and do not appear here. Cut-off read from the data, not from the text of the source: active = normalized growth mostly below about 0.91 (no sharp cut-off); inconclusive = no clear call, values can overlap the other calls; inactive = mostly above about 0.92. Some of the results follow.

Test: chemical genetic growth profiling, strain panel (AID 1159580);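 note: tested at 20 µM; growth read once vehicle control cultures reached saturation at 30 °C; 1 = growth at the plate median or of vehicle wells; lower values mean less growth of the strain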
Conditions: S. cerevisiae deletion strains, growth OD
[1] = locus YAL013W, strain DEP1, active compounds read low
[2] = locus YDR150W, strain NUM1, active compounds read low
[3] = locus YJR075W, strain HOC1, active compounds read low
[4] = locus YDL101C, strain DUN1, active compounds read low
[5] = locus YHR030C, strain SLT2, active compounds read low
[6] = locus YAR019C, strain CDC15, active compounds read low
[7] = locus YBL105C, strain PKC1, active compounds read low
[8] = locus YBR135W, strain CKS1, active compounds read low
[9] = locus YBR136W, strain MEC1, active compounds read low
[10] = locus YBR160W, strain CDC28, active compounds read low
[11] = locus YDL017W, strain CDC7, active compounds read low
[12] = locus YDL028C, strain MPS1, active compounds read low
[13] = locus YDL108W, strain KIN28, active compounds read low
[14] = locus YDL132W, strain cdc53, active compounds read low
[15] = locus YDL214C, strain PRR2, active compounds read low
[16] = locus YDR052C, strain DBF4, active compounds read low
[17] = locus YDR054C, strain cdc34, active compounds read low
[18] = locus YDR226W, strain ADK1, active compounds read low
[19] = locus YDR477W, strain SNF1, active compounds read low
[20] = locus YER123W, strain YCK3, active compounds read low
[21] = locus YER133W, strain GLC7, active compounds read low
[22] = locus YFL009W, strain cdc4, active compounds read low
[23] = locus YFL029C, strain CAK1, active compounds read low
[24] = locus YFR003C, strain YPI1, active compounds read low
[25] = locus YFR019W, strain FAB1, active compounds read low
[26] = locus YFR028C, strain CDC14, active compounds read low
[27] = locus YGR040W, strain KSS1, active compounds read low
[28] = locus YGR052W, strain FMP48, active compounds read low
[29] = locus YGR092W, strain DBF2, active compounds read low
[30] = locus YHR079C, strain IRE1, active compounds read low
[31] = locus YHR082C, strain KSP1, active compounds read low
[32] = locus YHR205W, strain SCH9, active compounds read low
[33] = locus YIL147C, strain SLN1, active compounds read low
[34] = locus YJL095W, strain BCK1, active compounds read low
[35] = locus YJL128C, strain PBS2, active compounds read low
[36] = locus YJL157C, strain FAR1, active compounds read low
[37] = locus YJR016C, strain ILV3, active compounds read low
[38] = locus YJR066W, strain TOR1 (second series), active compounds read low
[39] = locus YJR066W, strain TOR1, active compounds read low
[40] = locus YKL048C, strain ELM1, active compounds read low
[41] = locus YKL067W, strain YNK1, active compounds read low
[42] = locus YKL101W, strain HSL1, active compounds read low
[43] = locus YKL193C, strain SDS22, active compounds read low
[44] = locus YKL203C, strain TOR2, active compounds read low
[45] = locus YLR113W, strain HOG1, active compounds read low
[46] = locus YLR133W, strain CKI1, active compounds read low
[47] = locus YLR403W, strain SFP1, active compounds read low
[48] = locus YML070W, strain DAK1, active compounds read low
[49] = locus YMR001C, strain CDC5, active compounds read low
[50] = locus YMR205C, strain PFK2 (second series), active compounds read low
[51] = locus YMR277W, strain FCP1, active compounds read low
[52] = locus YNL006W, strain LST8, active compounds read low
[53] = locus YNL020C, strain ARK1, active compounds read low
[54] = locus YNL161W, strain CBK1, active compounds read low
[55] = locus YNL183C, strain NPR1, active compounds read low
[56] = locus YNL207W, strain RIO2, active compounds read low
[57] = locus YNL222W, strain SSU72, active compounds read low
[58] = locus YNL307C, strain MCK1 (second series), active compounds read low
[59] = locus YOL078W, strain AVO1, active compounds read low
[60] = locus YOL136C, strain PFK27, active compounds read low
[61] = locus YOR061W, strain CKA2, active compounds read low
[62] = locus YOR119C, strain RIO1, active compounds read low
[63] = locus YOR231W, strain MKK1, active compounds read low
[64] = locus YOR329C, strain SCD5, active compounds read low
[65] = locus YPL031C, strain PHO85, active compounds read low
[66] = locus YPL153C, strain RAD53, active compounds read low
[67] = locus YPL204W, strain HRR25, active compounds read low
[68] = locus YPL209C, strain IPL1, active compounds read low
[69] = locus YPL256C, strain CLN2, active compounds read low
[70] = locus YPR025C, strain CCL1, active compounds read low
[71] = locus YPR106W, strain ISR1, active compounds read low
[72] = locus YPR111W, strain DBF20, active compounds read low
[73] = strain NNK1, active compounds read low
[74] = strain TSCII, active compounds read low

Measured: normalized growth

CCNC(=O)[C@H]1O[C@@H](n2cnc3c(N)ncnc32)C(O)[C@H]1O (stereo partly specified)
inactive: [1] 1 | locus YAL040C, strain CLN3, active compounds read low 1.02 | locus YCL061C, strain MRC1 (second series), active compounds read low 1 | [2] 1 | locus YDR363W, strain ESC2, active compounds read low 1.03 | locus YER002W, strain NOP16, active compounds read low 1.01 | [3] 1 | locus YNL175C, strain NOP13, active compounds read low 1 | locus YNL197C, strain WHI3, active compounds read low 1.01 | locus YNL224C, strain SQS1, active compounds read low 0.992 | locus YOR083W, strain WHI5 (second series), active compounds read low 1.04

Cc1nc(-c2ccc(S(=O)(=O)N3CCN(c4ncnc5scc(-c6ccccc6)c45)CC3)s2)cs1
inactive: [1] 1.02 | locus YBR229C, strain ROT2, active compounds read low 1 | locus YCL061C, strain MRC1, active compounds read low 1.01 | [4] 1 | [2] 0.936 | locus YEL061C, strain CIN8, active compounds read low 0.995 | locus YGR078C, strain PAC10, active compounds read low 1.01 | [5] 1.04 | locus YHR087W, strain rtc3, active compounds read low 1.02 | locus YJL187C, strain SWE1, active compounds read low 1.02 | locus YJR043C, strain POL32, active compounds read low 1.01 | [3] 1.02 | locus YLR039C, strain RIC1, active compounds read low 1.03 | locus YLR058C, strain SHM2 (second series), active compounds read low 1.01 | locus YLR085C, strain ARP6, active compounds read low 1.05 | locus YLR262C, strain YPT6, active compounds read low 1.02 | locus YML094W, strain GIM5, active compounds read low 1.02 | locus YMR219W, strain ESC1, active compounds read low 1.01 | locus YMR263W, strain SAP30, active compounds read low 1.03 | locus YMR307W, strain GAS1, active compounds read low 0.952 | locus YNL153C, strain GIM3, active compounds read low 1 | locus YNL298W, strain CLA4 (second series), active compounds read low 1.03 | locus YNL322C, strain KRE1, active compounds read low 1.01 | locus YNR030W, strain Alg12, active compounds read low 1.01 | locus YOL006C, strain TOP1, active compounds read low 0.997 | locus YPL055C, strain LGE1, active compounds read low 0.897 | locus YPL241C, strain CIN2, active compounds read low 1.05 | locus YPR135W, strain CTF4, active compounds read low 0.993

Cc1ccc(NS(=O)(=O)c2ccc(-c3csc(C)n3)s2)c(C)c1
active: [5] 0.647 | [45] 0.676 | [69] 0.715
inactive: [6] 0.977 | [7] 0.984 | [8] 0.979 | [9] 0.981 | [10] 0.983 | [11] 0.984 | [12] 0.98 | [4] 0.993 | [13] 0.972 | [14] 0.989 | [15] 0.904 | [16] 0.986 | [17] 0.975 | [18] 0.986 | [19] 0.885 | [20] 0.888 | [21] 0.883 | [22] 0.976 | [23] 0.979 | [24] 0.98 | [25] 0.934 | [26] 0.981 | [27] 0.895 | [28] 0.928 | [29] 0.913 | [30] 0.883 | [31] 0.976 | [32] 0.977 | [33] 0.982 | [34] 0.859 | [35] 0.943 | [36] 0.931 | [37] 0.983 | [38] 0.826 | [39] 0.936 | [40] 0.957 | [41] 0.898 | [42] 0.894 | [43] 0.985 | [44] 0.92 | [46] 0.902 | [47] 0.912 | [48] 0.856 | [49] 0.977 | [50] 0.915 | [51] 0.98 | [52] 0.978 | [53] 0.898 | [54] 0.982 | [55] 0.893 | [56] 0.975 | [57] 0.986 | [58] 0.887 | [59] 0.983 | [60] 0.915 | [61] 0.84 | [62] 0.93 | [63] 0.806 | [64] 0.98 | [65] 0.892 | [66] 0.937 | [67] 0.881 | [68] 0.982 | [70] 0.981 | [71] 0.988 | [72] 0.962 | [73] 0.974 | [74] 0.975

Cc1nc(-c2ccc(S(=O)(=O)Nc3ccc(Br)cc3Cl)s2)cs1
active: [5] 0.575 | [45] 0.635 | [69] 0.672
inactive: [6] 0.936 | [7] 0.946 | [8] 0.953 | [9] 0.942 | [10] 0.959 | [11] 0.942 | [12] 0.957 | [4] 0.956 | [13] 0.961 | [14] 0.951 | [15] 0.888 | [16] 0.941 | [17] 0.928 | [18] 0.943 | [19] 0.858 | [20] 0.904 | [21] 0.867 | [22] 0.957 | [23] 0.953 | [24] 0.949 | [25] 0.923 | [26] 0.952 | [27] 0.868 | [28] 0.866 | [29] 0.877 | [30] 0.778 | [31] 0.943 | [32] 0.944 | [33] 0.957 | [34] 0.84 | [35] 0.89 | [36] 0.893 | [37] 0.94 | [38] 0.882 | [39] 0.93 | [40] 0.919 | [41] 0.883 | [42] 0.864 | [43] 0.942 | [44] 0.893 | [46] 0.888 | [47] 0.863 | [48] 0.856 | [49] 0.946 | [50] 0.907 | [51] 0.94 | [52] 0.937 | [53] 0.884 | [54] 0.946 | [55] 0.901 | [56] 0.925 | [57] 0.952 | [58] 0.891 | [59] 0.952 | [60] 0.852 | [61] 0.859 | [62] 0.938 | [63] 0.79 | [64] 0.946 | [65] 0.862 | [66] 0.893 | [67] 0.846 | [68] 0.942 | [70] 0.953 | [71] 0.943 | [72] 0.926 | [73] 0.926 | [74] 0.937
